# Source: PubChem BioAssay (NCI)
# Compounds without any hit were thinned out: in the full panel of roughly 83,000, 20% have a hit.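 Growth was measured after 48 h exposure to one concentration of compound in 96-well plates. Values under 10 count as active.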 A number with no mark means an inactive call. Active and inactive are the calls of the source.
# How the values were obtained:
# Assay in all cases: NCI-60 one-dose screen, 48 h (100 = growth as untreated, 0 = no growth, -100 = all killed)
# Conditions in all cases: 10 µM unless noted
# SK-MEL-2 melanoma = system: SK-MEL-2 melanoma
# EKVX NSCLC = system: EKVX NSCLC
# SN12C renal = system: SN12C renal
# UO-31 renal = system: UO-31 renal
# TK-10 renal = system: TK-10 renal
# ACHN renal = system: ACHN renal
# CAKI-1 renal = system: CAKI-1 renal
# A498 renal = system: A498 renal
# CCRF-CEM leukemia = system: CCRF-CEM leukemia
# MOLT-4 leukemia = system: MOLT-4 leukemia
SMILES,growth (SK-MEL-2 melanoma),growth (EKVX NSCLC),growth (SN12C renal),growth (UO-31 renal),growth (TK-10 renal),growth (ACHN renal),growth (CAKI-1 renal),growth (A498 renal),growth (CCRF-CEM leukemia),growth (MOLT-4 leukemia)
CC1(C)N=C(N)N=C(N)N1c1ccc(Cl)c(Cl)c1,64.6%,52.5%,27.1%,48.3%,48.5%,28.4%,60.8%,99.1%,32%,34.6%
Cc1nn(Cc2ccccc2)cc1C(=O)Nc1sc2c(c1C(N)=O)CCC(=O)C2,74.5%,54.9%,15.5%,11.8%,15.5%,5.29% (active),5.49% (active),108%,9.5% (active),16.5%
Cc1cnc(Nc2ccc(OCCN3CCCC3)cc2)nc1NCc1ccco1,97.9%,71.5%,68.5%,47.8%,79.4%,79.4%,62.5%,71.5%,72.7%,
CCCCOc1ccc(NC(=O)n2nc(N=NN(C)C)c3ccc(Cl)cc32)cc1,97.6%,102%,93.5%,65.7%,126%,93.8%,90.7%,100%,88.9%,
O=C(O)C1C[C@](O)(c2ccc(F)cc2)[C@@H](c2ccc(F)cc2)O1 (some centres undefined),102%,105%,116%,78.5%,108%,116%,40.5%,156%,82.4%,97.2%
Cc1nc(Nc2ccc(NC(=S)Nc3ccccc3)cc2)nc2nc(Nc3ccc(S(=O)(=O)O)cc3)[nH]c(=O)c12,104%,111%,109%,78.9%,125%,128%,82.5%,158%,84.5%,
CC(C)n1nc(C#Cc2cccc3cc(-c4cccc(C(F)(F)F)c4)ncc23)c2c(N)ncnc21,42.8%,93.6%,86.1%,82%,85.1%,68.7%,86.8%,83.5%,39.5%,43.2%
N#Cc1c(-c2ccccc2)nc(SCC2CO2)nc1N1CCOCC1 (centres undefined),66.9%,78.4%,69.9%,29.5%,68.6%,59.2%,38.6%,-15.2% (active),96.6%,68.6%
COc1c(C)cnc(CSc2nc(-c3ccc(C)cc3)cn2-c2ccc(Cl)cc2)c1C,83%,92.1%,94.4%,63.2%,101%,98.9%,91.1%,93.9%,99.8%,73.5%
COc1cccc(-c2nc3sccn3c2-c2ccnc(NCCNS(=O)(=O)c3c(Cl)cccc3Cl)c2)c1,74.6%,55.6%,60.5%,24.1%,68.5%,44%,36.3%,48.6%,31.1%,33.7%
CN(C)CCn1cc(-c2ccc3c(Nc4ccc(CC(=O)Nc5cccc(F)c5)cc4)ncnc3c2)cn1,37.2% [30 µM],-34.7% [30 µM] (active),-91.4% [30 µM] (active),-60% [30 µM] (active),-58.5% [30 µM] (active),-51.7% [30 µM] (active),-15.8% [30 µM] (active),59.5% [30 µM],-19.3% [30 µM] (active),-30.6% [30 µM] (active)
Cc1nc(Nc2ccc(NC(=S)Nc3ccccc3)cc2)c2ccccc2n1,111%,95.6%,101%,85.7%,131%,102%,91.3%,100%,93.1%,85.6%
O=C(NCc1cccnc1)c1cc(-c2csc3c(=O)cc(N4CCOCC4)oc23)cc2c1OCCO2,51.1%,62.5%,41.7%,30.3%,14.1%,34.5%,31.1%,39.9%,39.6%,
COc1ccc(Cn2cnc3cc(C(=O)Nc4cccc5ccccc45)ccc32)c(OC)c1,44.4% [30 µM],37.9% [30 µM],7.29% [30 µM] (active),29.8% [30 µM],76.8% [30 µM],23.8% [30 µM],18% [30 µM],-13.9% [30 µM] (active),12.6% [30 µM],6.04% [30 µM] (active)
c1ccc([P+](CCCc2n(Cc3ccc4ccccc4c3)c3ccccc3[n+]2Cc2ccc3ccccc3c2)(c2ccccc2)c2ccccc2)cc1,100%,59.4%,55%,61.2%,89.2%,81.4%,79.9%,67.2%,43.2%,57.6%
NC(=O)c1c(NC(=O)c2ccc(C(F)(F)F)cc2Cl)sc2c1CCC(=O)C2,-11.1% (active),-9.99% (active),-5.19% (active),-100% (active),6.29% (active),-91.1% (active),-82.2% (active),61.9%,-1.78% (active),-12.9% (active)
Nc1ccc2c(S(=O)(=O)O)ccc(S(=O)(=O)O)c2c1,103%,103%,95.3%,81.6%,108%,96.4%,95.6%,116%,56.5%,80.3%
O=S(=O)(NCCNc1cc(-c2c(-c3cccc(O)c3)nc3sccn23)ccn1)c1ccc(Br)cc1,79.5%,56.8%,45.3%,-1.33% (active),83.2%,56.7%,39%,51.1%,39.9%,32.9%
CCOc1ccc(S(=O)(=O)c2ccc(C)cc2)c2c1no[n+]2[O-],82.5%,83.9%,94.8%,83.3%,92.3%,85.6%,71.8%,67.2%,75.7%,
Nc1nc(I)c2ncn(C3OC(CO)C(O)C3O)c2n1 (centres undefined),159%,96.6%,100%,96%,134%,111%,9.47% (active),103%,116%,109%
C[C@@H]1CC[C@@H]2[C@@H]1[C@H](OC(=O)c1ccc3ccccc3c1)[C@]1(C3CCCCC3)C[C@@H](OC(=O)CO)[C@@]2(C)O1,69.5%,62%,24%,-43.6% (active),79.2%,7.83% (active),-31% (active),-85% (active),48.3%,
CCOC(=O)c1ccc(-c2ccc3cc(OC)ccc3c2)nc1C,102%,99.4%,101%,93.9%,84.3%,96.8%,114%,99.8%,95.3%,78%
C=C1C(=O)O[C@H]2[C@H]1CC/C(COC(=O)/C=C/C(=O)NCc1ccc(Cn3c(=O)sn(-c4ccccc4)c3=O)cc1)=C\CC[C@@]1(C)O[C@@H]21,-13.6% (active),52.3%,-43.7% (active),17.9%,-38.6% (active),-47.3% (active),35.5%,97.1%,-30.6% (active),-27.7% (active)
CC(C)c1ccc(NC(=O)Cc2ccc(Nc3ncnc4cc(-c5cnn(CCN(C)C)c5)ccc34)cc2)cc1,65.7% [30 µM],-49.6% [30 µM] (active),-95.9% [30 µM] (active),-72.9% [30 µM] (active),-57.3% [30 µM] (active),-71.5% [30 µM] (active),-40.7% [30 µM] (active),42.2% [30 µM],-28.2% [30 µM] (active),-50.9% [30 µM] (active)
COc1ccc(OC)c(/C=C2\COc3ccc(O)c(O)c3C2=O)c1,76.6%,57.9%,-4.71% (active),-25.8% (active),41.5%,19.6%,31.2%,107%,-0.701% (active),4.32% (active)
N#Cc1c(Oc2ccc([N+](=O)[O-])cc2)nc2sc3cc(Cl)ccc3n2c1=N,84.5%,84%,91%,72.5%,49.9%,100%,111%,100%,96.5%,77.3%
